Screening results deposited in PubChem by National Center for Advancing Translational Sciences (NCATS).
Compounds with a hit are over-represented: about 17% of the library has one in this group of screens.
TGFb inhibitor = TGF-b pathway inhibition; HepG2 CAGA-GFP TGF-b/SMAD3 reporter, GFP fluorescence, 18 h; TGF-beta stimulated, 500 pg/mL final; Potency, µM (titrated, usually from 46.1 µM), inactives show top-dose activity, negative = inhibition, usual class: inhibitors; 1.2% of 410,000 active; further: on the % scale 0 is the no-effect control and ±100 the full control effect; nearly all actives have a fitted effect of over 65% in size
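Inhibition of TGF-beta-driven CAGA-GFP reporter expression in HEPG2 cells is measured by cellular GFP fluorescence after 18 h stimulation with 500 pg/mL recombinant TGF-beta in 1% FBS medium at 37 degrees C.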
TDP1 cell CPT = growth inhibition of DT40 Tdp1-/-;hTDP1 cells with camptothecin (screen for TDP1 inhibitors); AID 686979; 12% of 420,000 active; chicken DT40 Tdp1-/-;hTDP1 cells + 20 nM CPT, ATP luminescence, 48 h; Potency, µM (titrated, usually from 46.2 µM), inactives show top-dose activity change, negative = growth inhibition, usual class: inhibitors; further: on the % scale 0 is the no-effect control and ±100 the full control effect; nearly all actives have a fitted effect of over 55% in size
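Cell growth measured by CellTiter-Glo luminescence after a minimum 48 h, 37 C compound exposure with 20 nM CPT in Tdp1-knockout DT40 cells stably expressing hTDP1, seeded 400/well; qHTS titration format.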
HT1080 IDH1KD tx = toxicity to HT-1080 IDH1 knockdown cells (counter line); HT-1080 IDH1 knockdown viability, ATP luminescence, 48 h; Potency, µM (top dose mostly 46.1 µM), without a hit: at the highest dose activity, negative = toxicity, hits mostly cytotoxic; 2% of 360,000 active; AID 686971;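 further: 0% = DMSO wells and -100% = cell-free medium wells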
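After a 2 h attachment period, IDH1KD HT-1080 cells took pin-transferred compound for 48 h at 37 °C; ATP-based luminescence after 10 min room-temperature reagent incubation reported viability.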
HT1080NT lethal = kills 2HG-producing HT-1080-NT fibrosarcoma cells. Potency, µM (top dose mostly 46.1 µM), without a hit: at the top dose activity, negative = less viability, most hits filed as cytotoxic. 1.6% of 360,000 active. AID 686970. HT-1080-NT fibrosarcoma viability, CellTiter-Glo ATP luminescence, 48 h;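 further: NT is the 2HG producing partner of a matched IDH1 knockdown line; 0% = DMSO-treated cells and -100% = media-only wells without cells; nearly all actives have a fitted effect of over 55% in size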
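Luminescent CellTiter-Glo readout after 48 hours of compound exposure at 37 degrees C defined viability of HT-1080-NT cells. Activity was normalized to DMSO wells and cell-free media wells; concentration-response curves were fitted and assigned curve classes.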
DT40 TDP1 no CPT = qHTS for Inhibitors of human tyrosyl-DNA phosphodiesterase 1 (TDP1): qHTS in cells in absence of CPT; Potency, µM (highest dose often 46.2 µM), inactives show at the highest dose activity change, negative = growth inhibition, usual class: inhibitors; AID 686978, 2013; DT40 Tdp1-/- hTDP1 cells, no CPT, ATP luminescence, 48 h; 15% of 420,000 active; further: on the % scale 0 is the no-effect control and ±100 the full control effect; nearly all actives have a fitted effect of over 55% in size
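Readout: luminescence from CellTiter-Glo after 30 min in the dark at RT. Cells: DT40 Tdp1-/- with stable hTDP1, 400/well. Exposure: compounds alone, ≥48 hr, 37 °C.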
HepG2 tox = HepG2 cytotoxicity, counter-screen for TGF-b inhibitors; HepG2 CAGA-GFP viability, ATP luminescence, 18 h; Potency, µM (top dose mostly 46.1 µM), for the others: top-dose activity change, negative = cytotoxicity, actives largely listed as cytotoxic; 0.76% of 410,000 active; AID 588856
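CellTiter-Glo luminescence gave cytotoxicity after 18 hours at 37 degrees C. The cells were HepG2 CAGA-GFP in 1% FBS DMEM, stimulated with 500 pg/mL TGF-beta after compound addition. %Activity was normalised to no-cell wells (complete cell-killing) and DMSO (no toxicity), and curves were fitted and classified.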
The depositor's hits bear a star; [ ] = dose if it differs, or a comment. The call rests on the fitted dose curve; in most records, active means well fitted curve in the direction sought with a large enough effect; inconclusive means small, poorly fitted or top-dose-only effect, or another doubt; inactive means no such curve, though single readings can be large; an effect the other way counts as inactive or inconclusive. Potency means the concentration at half of the fitted maximal effect.

Screening CCCCn1c(N)c(S(=O)(=O)c2ccc(C)cc2)c2nc3ccccc3nc21 returned TGFb inhibitor inconclusive, TDP1 cell CPT -101%, HT1080 IDH1KD tx inconclusive, HT1080NT lethal inconclusive, DT40 TDP1 no CPT inconclusive and HepG2 tox -39%.
`O=C(C=C(C(=O)c1ccccc1)c1ccccc1)c1ccccc1` gave TGFb inhibitor 0%, TDP1 cell CPT 23µM*, HT1080 IDH1KD tx -15%, HT1080NT lethal -12%, DT40 TDP1 no CPT 21µM* and HepG2 tox -3%.
For COc1ccc(COc2ccsc2C(=O)Nc2ccc(Cl)cc2)cc1 the results were TGFb inhibitor -13%, TDP1 cell CPT inconclusive, HT1080 IDH1KD tx inconclusive, HT1080NT lethal inconclusive, DT40 TDP1 no CPT inconclusive and HepG2 tox -54%.
For Cc1ccc(-c2cc(C(=O)NCc3ccccn3)c3ccccc3n2)cc1C the results were TGFb inhibitor -46%, TDP1 cell CPT inconclusive, HT1080 IDH1KD tx inconclusive, HT1080NT lethal inconclusive, DT40 TDP1 no CPT 7.3µM* and HepG2 tox -39%.
CCN(CC)c1ccc(S(=O)(=O)N2CCOCC2)cc1NC(=O)CN1C(=O)NC2(CCCC2)C1=O was read as TGFb inhibitor 6%, TDP1 cell CPT -29%, HT1080 IDH1KD tx 5%, HT1080NT lethal 4%, DT40 TDP1 no CPT 2% and HepG2 tox 1%.
`O=C1NC(c2ccccc2)=C(c2ccccc2)C1=O` gave TGFb inhibitor 16%, TDP1 cell CPT -12%, HT1080 IDH1KD tx 20%, HT1080NT lethal 18%, DT40 TDP1 no CPT -5% and HepG2 tox 4%.
Screening CC(=O)NC(C)c1cc(Cl)c2ccccc2c1O (stereo not drawn) returned TGFb inhibitor inconclusive and HepG2 tox -1%.
`CCN(CC)S(=O)(=O)c1ccc(N2CCOCC2)c(NC(=O)Cc2ccccc2F)c1` gave TGFb inhibitor 0%, TDP1 cell CPT -27%, HT1080 IDH1KD tx 2%, HT1080NT lethal 3%, DT40 TDP1 no CPT 15µM* and HepG2 tox 21%.
`COc1ccc(Cc2noc(CN3CCN(Cc4cccc(Cl)c4)CC3)n2)cc1OC` gave TGFb inhibitor -20%, TDP1 cell CPT inconclusive, HT1080 IDH1KD tx -12%, HT1080NT lethal 4%, DT40 TDP1 no CPT 10µM* and HepG2 tox -29%.
`COc1ccc(CN2C(=O)c3ccccc3C2c2nnnn2C(C)C)cc1OC` (stereo not drawn) gave TDP1 cell CPT 3%, HT1080 IDH1KD tx 11%, HT1080NT lethal 5% and DT40 TDP1 no CPT -24%.
`CCn1c(NCc2ccccc2NS(=O)(=O)c2ccc(C)cc2)nc2ccccc21` gave TGFb inhibitor -23%, TDP1 cell CPT 16µM*, HT1080 IDH1KD tx -30%, HT1080NT lethal -25%, DT40 TDP1 no CPT 18µM* and HepG2 tox 0%.
For CCc1nc2ccc(C(=O)NCCOc3ccc(OC)cc3)cn2c1N(CCC(C)C)CCN(C)C the results were TGFb inhibitor 10%, TDP1 cell CPT -89%, HT1080 IDH1KD tx 21µM*, HT1080NT lethal inconclusive, DT40 TDP1 no CPT -78% and HepG2 tox -23%.
For CN(CC1COc2ccccc2O1)C(=S)NC1CCCCC1 (stereo not drawn) the results were TGFb inhibitor inconclusive, TDP1 cell CPT inconclusive, HT1080 IDH1KD tx -12%, HT1080NT lethal -7%, DT40 TDP1 no CPT inconclusive and HepG2 tox -27%.
For CSc1ccc(CCNC(=O)c2sc3ncccc3c2-n2cccc2)cc1 the results were TGFb inhibitor inconclusive, TDP1 cell CPT 16µM*, DT40 TDP1 no CPT 26µM* and HepG2 tox -35%.
